# Laboratory results taken from PubChem BioAssay (NCI).
# This is part of a sample that, as a whole, favours compounds with a hit. Of some 79,000 tested, about 15% had one in any assay. Unmarked numbers belong to inactive results. Activity calls are given as the source filed them. Cut-off read from the data, not from the text of the source: active = growth inhibition above about 70%; inactive = the rest.
# Columns and labels:
# [1] = NCI Yeast Anticancer Drug Screen. Data for the rad50 strain (AID 155);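 note: 0% = growth of vehicle-only cultures of the same strain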; settings: S. cerevisiae rad50 strain growth inhibition; at 50.0 µM; hits give high values
# Outline: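 Genetically altered yeast (DNA repair pathway); compound treatment; growth inhibition vs vehicle ctrl.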
# [2] = NCI Yeast Anticancer Drug Screen. Data for the mec2-1 strain (AID 157); settings: S. cerevisiae mec2-1 strain, at 50.0 µM, hits give high values
# Outline: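 Strain: mec2-1 (DNA repair/cell cycle alteration). Compound exposure, then growth measured; inhibition expressed relative to vehicle.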
# [3] = NCI Yeast Anticancer Drug Screen. Data for the sgs1 mgt1 strain (AID 161);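 note: 0% = growth of cultures given vehicle only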; settings: S. cerevisiae sgs1 mgt1 strain, at 50.0 µM, hits give high values
# Outline: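 Genetically altered yeast, compound exposure, growth inhibition relative to vehicle.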
# [4] = NCI Yeast Anticancer Drug Screen. Data for the cln2 rad14 strain (AID 165);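 note: 0% = growth equal to vehicle treated cultures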; settings: S. cerevisiae cln2 rad14 strain, at 50.0 µM, hits give high values
# Outline: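 Compounds are applied to the cln2 rad14 yeast strain, and growth is then compared with that of vehicle-treated cultures to give inhibition.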
# [5] = NCI Yeast Anticancer Drug Screen. Data for the bub3 strain (AID 167); settings: S. cerevisiae bub3 mutant strain, at 50.0 µM, hits give high values
# Outline: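 Yeast carrying a defined mutation is treated with each compound, and growth is compared with that of vehicle-exposed cells to give inhibition.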
# [6] = NCI Yeast Anticancer Drug Screen. Data for the mlh1 rad18 strain (AID 175); settings: S. cerevisiae mlh1 rad18 strain growth inhibition; at 50.0 µM; hits give high values
# Outline: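 Read-out is yeast growth inhibition, calculated against vehicle-only controls. The compound was applied to a strain engineered with DNA damage repair alterations.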
Structure (SMILES),growth inhibition [1],growth inhibition [2],growth inhibition [3],growth inhibition [4],growth inhibition [5],growth inhibition [6]
Nc1nc(-c2cc(-c3ccco3)nc(N)n2)cc(-c2ccco2)n1,-8.2%,-13.6%,-20.8%,-17.8%,-35.6%,-17.6%
CCc1cccc(CC)c1N=C(NC(=O)c1ccc(Br)cc1)SC,-17.6%,-16.5%,-4.7%,-6.75%,-17.1%,-5.65%
O=C(CCl)N1CCC(CC2(c3cc4ccccc4[nH]3)OCCO2)CC1,-0.95%,15.2%,29.9%,-5.05%,10.1%,1.15%
CCCSc1nc2c(=O)n(C)c(=O)[nH]c2n1C,-10.2%,-1.8%,-6.95%,-36.3%,-12.2%,-3.55%
CCc1nc(N)nc(-c2nc(N)nc(CC)c2C)c1C,10.8%,-2.4%,-8.4%,-7.8%,-29.4%,15.8%
COC(=O)C(N)CSc1ccc([N+](=O)[O-])cc1[N+](=O)[O-] (stereo unspecified),37.5%,39.5%,40.2%,25.1%,16.1%,48.9%
N#C/C(=C(\O)C(=O)O)c1ccc(-c2cccc3ccccc23)cc1,29.6%,0.6%,-17.9%,1.9%,16.7%,26.9%
O=C1Oc2cc3c(c4cccc1c24)O[C@H](c1ccccc1)[C@@H](c1ccccc1)[C@@H]3c1ccc(Cl)cc1,-2.95%,11.2%,-2.4%,-5.15%,3.3%,9.3%
CCOC(=O)C1C2CC3C(CC21C)C3(C)C (stereo unspecified),-6.1%,-6.65%,-12.9%,-2.5%,-20.6%,1%
COc1ccccc1Nc1nc(N)nc(N)c1N=O,11.4%,-36.1%,-16.2%,-27.7%,-34.6%,-56.1%
CO[C@@H]1O[C@H](C(=O)c2ccccc2)[C@H]2OC(C)(C)O[C@@H]12,-5%,-10.7%,28.3%,8.7%,19.1%,16.3%
O=C(OC(CN1CCCCC1)CN1CCCc2ccccc21)C(O)C(O)C(O)(CO)C(=O)OC(CN1CCCCC1)CN1CCCc2ccccc21 (stereo unspecified),15.4%,7.05%,43.8%,1.8%,7.95%,41.1%
Cc1cc(C(N)=O)no1,1.5%,-2.55%,-5.7%,-10%,3.9%,-1.05%
O=C(O)C1OCOC2C(CO)OCOC12 (stereo unspecified),11.8%,-5.35%,17%,-29.9%,-3.6%,11.1%
CCCCCCCCCC[n+]1cccc(C(N)=O)c1,3.7%,-17.2%,13.8%,3.75%,-1.05%,28.9%
O=c1[nH]c(-c2ccccc2)nc2cc([N+](=O)[O-])c(/C(Cl)=C/c3ccccc3)cc12,28.8%,14.4%,13.8%,12.1%,-1%,33.8%
CC(O)CC(C)O (stereo unspecified),1.9%,-4.6%,2.95%,-3.45%,6.15%,2.3%
COC(=O)/C=C(\S/C=C(/c1ccccc1)N1CCn2c(C(=O)c3ccccc3)c(C(=O)OC)c(C(=O)OC)c21)C(=O)OC,27.4%,32.6%,43.8%,11.4%,54.1%,15.2%
CC(C)(C)OC(=O)N1CC(C)(C)N2C(=O)C3(CCCO3)C12 (stereo unspecified),-4.3%,-9.85%,-7.15%,-0.4%,-16.6%,5.65%
CC(=O)OCCCC1CO1 (stereo unspecified),14.9%,-13.7%,-1.4%,3.15%,-14.2%,10.6%
O=C(O)C1CC2C3CCC2C1C3=O (stereo unspecified),-8.8%,-26.3%,23.1%,4.4%,-2.8%,-34.7%

Structure (SMILES),growth inhibition [1],growth inhibition [2],growth inhibition [3],growth inhibition [4],growth inhibition [5],growth inhibition [6]
COc1cc(C(=O)O)c(C(=O)O)cc1OC,2.6%,21.4%,20.5%,-29.1%,2.45%,0.5%
CC(O)(C(=O)O)C(NC(=O)c1ccccc1)C(=O)O (stereo unspecified),12.2%,6.2%,-2.5%,6.3%,11.1%,2.45%
CC(C)=CCOc1ccc(-c2coc3cc4c(c(O)c3c2=O)C=CC(C)(C)O4)cc1,15.7%,3.1%,15.9%,13.3%,24%,26.8%
Cc1ccc(C(=O)Cc2ccccc2)cc1,8.05%,6.15%,4.85%,1.25%,-1.85%,1.05%
c1ccc2c(c1)SCCc1nncn1-2,-6.6%,7.3%,-1.4%,-24.4%,8.5%,4.95%
CCCCCCCCCCCCCCCC(=O)Nc1ccn(C2OC(CO)C(O)C2O)c(=O)n1 (stereo unspecified),-1.45%,-19.9%,6.75%,10.1%,-6.8%,-14.7%
O=C(Nc1cccc2ccccc12)OCC1CC1,-4%,22.8%,-4.55%,-6.2%,-34.9%,-4.4%
CCn1c2ccccc2c2cc(/C=N/N=C/c3ccc4c(c3)c3ccccc3n4CC)ccc21,-17.8%,5.15%,-11.6%,-13.7%,-1.8%,-18.9%
CC(=O)[O-].Cc1ccnc(NS(=O)(=O)c2ccc(N=Cc3ccccc3[O-])cc2)n1.Cc1ccnc(NS(=O)(=O)c2ccc(N=Cc3ccccc3[O-])cc2)n1.[Cu+2],9%,2%,2.6%,19.1%,11.1%,34.4%
C/C=C/C(=O)Nc1cc(C(F)(F)F)ccc1Cl,26.6%,-2.3%,-44.5%,10.8%,1.4%,9.15%
Cc1occc1C(=S)Nc1ccc(Cl)c(OCC(=O)OC(C)(C)C)c1,49%,50.6%,49.2%,40.2%,46.6%,38.9%
CCc1cc2c(cc1C(=O)CCN1CCCC1)C(C)(C)CCC2(C)C,99.5% (active),99.7% (active),98.5% (active),99.5% (active),99.5% (active),99.8% (active)
CSC1=NNC(c2ccccc2)=C(c2ccccc2)S1,-1.55%,4.2%,52%,-31.8%,59.7%,0.45%
COc1ccc2nccc(SCC(=O)O)c2c1,-5.25%,8.25%,-29.6%,18.9%,37%,1.85%
O=P(OCCCl)(OCCCl)C(c1ccccc1)(c1ccccc1)c1ccccc1,63.4%,35.7%,72.6% (active),36.9%,38.5%,65.2%
CCOC(=O)c1cc(NC(C)=O)c(C)n1C,-5.4%,8.6%,-3.45%,-26.6%,11.1%,16.4%
CN(C)CCNC(=O)c1cc([N+](=O)[O-])cn1C,10.9%,-1.4%,9.15%,7.65%,1.25%,-68.2%
O=S(=O)(c1ccc(OCCOc2ccc(S(=O)(=O)N3CCOCC3)cc2)cc1)N1CCOCC1,0.55%,7.75%,12.6%,-15.4%,2.95%,-14%
O=c1cc(-c2ccccc2)nc(Sc2ccc([N+](=O)[O-])cc2[N+](=O)[O-])[nH]1,1.1%,0.2%,-11.4%,2.7%,2.65%,8.25%
O=C(c1ccco1)N(C(=S)N1CCN(c2ccccc2)CC1)C1CCCCC1,16.4%,25.4%,26.4%,36%,24.4%,19.1%
